According to PubChem BioAssay (Tox21):
Records with an inconclusive call do not appear. Active and inactive are the calls of the source. Calls follow the shape of the dose curve; as a rule, active = well fitted curve in the direction sought with a large enough effect in the repeat runs; inconclusive = weak or mixed curves; inactive = no such curve, though single readings can be large; an effect the other way counts as inactive or inconclusive.

Experiments:
[1] = qHTS RealTime-Glo MT Cell Viability Assay in HepG2 cells - 32 hour (AID 1224877); also: nearly all actives have a fitted effect of over 55% in size
How it was run: (§1)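 qHTS, HepG2, 600 cells/well, RealTime-Glo (NanoLuc + prosubstrate) added with cells; 5 h preincubation; DMSO compound addition; 37 C; luminescence at 0/8/16/24/32/40 h.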

[2] = A CellTox Green Cytotoxicity Assay to monitor cytotoxicity in HepG2 cells - 40 hour (AID 1224879); also: nearly all actives have a fitted effect of over 40% in size
How it was run: (§2)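 Real-time, homogeneous cytotoxicity readout: dead-cell DNA staining by CellTox Green in HepG2 monolayers, fluorescence measured at timed intervals up to 40 h of continuous compound exposure.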

[3] = qHTS RealTime-Glo MT Cell Viability Assay in HEK293 cells - 0 hour (AID 1224880); also: top concentration of the series differs between compounds; nearly all actives have a fitted effect of over 45% in size
How it was run: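 Nonlytic bioluminescent viability monitoring. HEK293 at 600 cells/well with reagent; 5 h settle; compound transfer by pintool; plates held at 37 C and read at set time points.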

[4] = A CellTox Green Cytotoxicity Assay to monitor cytotoxicity in HepG2 cells - 0 hour (AID 1224882); also: nearly all actives have a fitted effect of over 35% in size
How it was run: as §2

[5] = A CellTox Green Cytotoxicity Assay to monitor cytotoxicity in HepG2 cells - 32 hour (AID 1224883); also: nearly all actives have a fitted effect of over 50% in size
How it was run: as §2

[6] = A CellTox Green Cytotoxicity Assay to monitor cytotoxicity in HEK293 cells - 8 hour (AID 1224884); also: nearly all actives have a fitted effect of over 35% in size
How it was run: (§3)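 Cytotoxicity was tracked continuously in HEK293 cells by a DNA-binding dye excluded from viable cells. Compounds were transferred in DMSO 5 h after seeding; fluorescence was recorded at intervals up to 40 h.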

[7] = qHTS RealTime-Glo MT Cell Viability Assay in HepG2 cells - 16 hour (AID 1224885); also: nearly all actives have a fitted effect of over 50% in size
How it was run: as §1

[8] = qHTS RealTime-Glo MT Cell Viability Assay in HEK293 cells - 24 hour (AID 1224886); also: top concentration of the series differs between compounds; nearly all actives have a fitted effect of over 50% in size
How it was run: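 Assay medium contained NanoLuc luciferase plus cell-permeant prosubstrate, added with HEK293 cells at 600 cells/well. After 5 h at 37 C/5% CO2 compounds were added; plates stayed at 37 C for 40 h with serial luminescence reads.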

[9] = A CellTox Green Cytotoxicity Assay to monitor cytotoxicity in HEK293 cells - 32 hour (AID 1224881); also: nearly all actives have a fitted effect of over 40% in size
How it was run: as §3

[10] = A CellTox Green Cytotoxicity Assay to monitor cytotoxicity in HepG2 cells - 24 hour (AID 1224878); also: nearly all actives have a fitted effect of over 45% in size
How it was run: as §2
% is scaled to controls: 0 for no effect and ±100 for the full control effect.

O/N=C/C=N/O
inactive: outcome [1] | Potency [2] | Potency [3] | Potency [4] | Potency [5] | Potency [6] | outcome [7] | Potency [8]

O=C1OCCO1
inactive: outcome [1] | Potency [2] | Potency [3] | Potency [4] | Potency [5] | Potency [6] | outcome [7] | Potency [8]

Nc1nc(-c2ccccc2)c(Br)c(=O)[nH]1
inactive: outcome [1] | Potency [2] | Potency [3] | Potency [9] | Potency [5] | Potency [6] | outcome [7] | Potency [8]

CC(C)CCOC(=O)c1ccccc1
inactive: outcome [1] | Potency [2] | Potency [3] | Potency [4] | Potency [5] | Potency [6] | outcome [7] | Potency [8]

CCCCCC/C=C/C(=O)OC
inactive: outcome [1] | Potency [3] | Potency [6] | outcome [7] | Potency [8]

CCOc1ccccc1OCC1CNCCO1 (stereo unspecified)
inactive: outcome [1] | Potency [3] | Potency [9] | Potency [4] | Potency [5] | Potency [6] | outcome [7] | Potency [8]

C=CCOC(=O)CCCCCC
inactive: outcome [1] | Potency [2] | Potency [3] | Potency [9] | Potency [4] | Potency [5] | Potency [6] | outcome [7] | Potency [8]

CCOc1cccc(N)c1
inactive: outcome [1] | Potency [3] | Potency [4] | Potency [5] | Potency [6] | outcome [7] | Potency [8]

ONc1ccccc1
inactive: outcome [1] | Potency [3] | Potency [4] | Potency [5] | Potency [6] | outcome [7] | Potency [8]

CC(=O)O[Si](C)(OC(C)=O)OC(C)=O
inactive: outcome [1] | Potency [3] | Potency [9] | Potency [4] | Potency [5] | Potency [6] | outcome [7] | Potency [8]

C=C(C)[C@@H]1CC=C(C)CC1
inactive: outcome [1] | Potency [2] | Potency [3] | Potency [9] | Potency [4] | Potency [5] | Potency [6] | outcome [7] | Potency [8]

CCCCOCCOC(=O)COc1ccc(Cl)cc1Cl
inactive: outcome [1] | Potency [2] | Potency [3] | Potency [9] | Potency [4] | Potency [5] | Potency [6] | outcome [7] | Potency [8]

CCCCCCCCCCCCCCCCCCOCCO
inactive: activity change, negative = cytotoxic [1] -5.24% [at 15.8 µM] | activity change, negative = cytotoxicity [3] 18.7% [at 15.8 µM] | cytotoxicity increase [9] 8.15% [at 15.8 µM] | cytotoxicity [4] -0.0743% [at 15.8 µM] | cytotoxicity increase [5] 1.19% [at 15.8 µM] | cytotoxicity increase [6] -0.0989% [at 15.8 µM] | activity change, negative = cytotoxic [7] 1.39% [at 15.8 µM] | activity change, negative = cytotoxicity [8] -7.08% [at 15.8 µM]

CC1CC(=O)CC(C)(C)C1 (stereo unspecified)
inactive: outcome [1] | Potency [2] | Potency [3] | Potency [4] | Potency [5] | Potency [6] | outcome [7] | Potency [8]

COC(=O)c1ccccc1C(=O)O
inactive: outcome [1] | Potency [2] | Potency [3] | Potency [9] | Potency [5] | Potency [6] | outcome [7] | Potency [8]

O=C(Cn1ccnc1[N+](=O)[O-])NCc1ccccc1
inactive: Potency [10] | Potency [2] | Potency [3] | Potency [4] | Potency [5] | Potency [6] | outcome [7] | Potency [8]

O=C(O)c1cc2ccccc2nc1C(=O)O
inactive: Potency [3] | Potency [9] | Potency [4] | Potency [5] | Potency [6] | outcome [7] | Potency [8]

CC(C)Cn1cnc2c1c(=O)n(C)c(=O)n2C
inactive: Potency [10] | Potency [2] | Potency [3] | Potency [9] | Potency [4] | Potency [5] | Potency [6] | outcome [7] | Potency [8]

COc1cc(OC)nc(O[C@H](C(=O)O)C(OC)(c2ccccc2)c2ccccc2)n1
inactive: Potency [10] | Potency [2] | Potency [3] | Potency [9] | Potency [4] | Potency [5] | Potency [6] | outcome [7] | Potency [8]

C=CC(=O)CCCCC
inactive: Potency [10] | Potency [2] | Potency [3] | Potency [9] | Potency [4] | Potency [5] | Potency [6] | outcome [7] | Potency [8]

COP(=O)(O)OP(=O)(O)OC
inactive: Potency [3] | Potency [4] | Potency [5] | Potency [6] | outcome [7] | Potency [8]

CC(C)NC(=O)c1ccc(C=O)cc1
inactive: Potency [10] | Potency [2] | Potency [3] | Potency [9] | Potency [5] | Potency [6] | outcome [7] | Potency [8]

CC(C)OC(=O)OCOP(=O)(CO[C@H](C)Cn1cnc2c(N)ncnc21)OCOC(=O)OC(C)C
inactive: Potency [10] | Potency [2] | Potency [3] | Potency [9] | Potency [4] | Potency [5] | Potency [6] | outcome [7] | Potency [8]

CNCCS(=O)(=O)O
inactive: Potency [10] | Potency [2] | Potency [3] | Potency [9] | Potency [4] | Potency [5] | Potency [6] | outcome [7] | Potency [8]

O=C(O)[C@H](O)c1ccccc1
inactive: Potency [10] | Potency [2] | Potency [3] | Potency [9] | Potency [4] | Potency [5] | Potency [6] | outcome [7] | Potency [8]
